From PubChem
GC-B act: GC-B (human) receptor activation | HEK293-GC-B cells, CNP EC30, cGMP TR-FRET; 0% at EC30 CNP, 100% saturating CNP | activation, % at 10 µM | AID 1920062 | hit rate 0.11% among 370,000;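 active means activation at 10 µM reaching about 35% in either raw or pattern-adjusted values, limit read from the data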
MsrA act: bovine methionine sulfoxide reductase A activation; activation, % at 10.6 µM; hit rate 0.3% among 360,000; purified bovine MsrA, absorbance read-out; in the data active means activation above about 7.5%;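 further: 0% = vehicle and 100% = reference activator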
m5-HT2A agonist: agonists of mouse serotonin 5-HT2A receptor (HTR2A) | P35363 | CHO-K1 mHTR2A beta-arrestin complementation, luminescence; percent of 30 µM serotonin response | activation, % at 7.6 µM | hit rate 0.66% among 360,000 | AID 624169;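 active means activation above a run cutoff, the mean activation of all tested compounds plus 3 SD, cut at about 14% in these data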;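 further: 0% = plate median of compound wells and 100% = 30 µM serotonin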
MsrA inh: inhibits bovine methionine sulfoxide reductase A. purified bovine MsrA, absorbance read-out. inhibition, % at 15.5 µM. hit rate 0.75% among 360,000; in the data active means inhibition above about 4.5%;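 further: 0% = vehicle wells with enzyme and 100% = reference inhibitor wells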
NPR1 activator: GC-A (human) enzyme activation | P16066 | HEK293 GC-A cells, cGMP TR-FRET, EC30 ANP; 0% at EC30 ANP, 100% saturating ANP | activation, % at 10 µM | hit rate 0.14% among 370,000 | AID 1671463; in the data active means activation above about 40%
The depositor's hits bear a star. Sampled rows, rich in hits. Any-hit rate of the full collection: about 1.8%.

For COc1ccc(/C=C/C(=O)Nc2nc(C)cc(C)n2)cc1OC the results were GC-B act -7, MsrA act -6, m5-HT2A agonist -1, MsrA inh 4.9* and NPR1 activator -3.
COc1ccc(-n2sc3ccc(F)cc3c2=O)cc1 was read as GC-B act 5, MsrA act 12*, m5-HT2A agonist 12, MsrA inh 0 and NPR1 activator 8.
For COC(=O)[C@]12C[C@H](CC(=O)NCc3ccc(OC)c(OC)c3)C(=O)N(Cc3ccc4c(c3)OCO4)C1=C[C@H](C(C)(C)C)O[C@@H]2C the results were GC-B act 2, MsrA inh 1 and NPR1 activator -4.
O=C(NCCN1CCN(c2ccccc2)CC1)C1CCCN(S(=O)(=O)c2cnc[nH]2)C1 (stereo not given) was read as MsrA act -1 and m5-HT2A agonist 30*.
`O=C(COC(=O)c1cnc(Cl)c(Cl)c1)c1ccc(F)cc1` gave GC-B act -2, MsrA act -3, m5-HT2A agonist 0, MsrA inh 3 and NPR1 activator 52*.
`CCOC(=O)c1[nH]cnc1N=Nc1c(O)ccc2ccccc12` gave GC-B act 38*, MsrA act -2, m5-HT2A agonist 0, MsrA inh 0 and NPR1 activator 36.
For CN1CCN(c2ccc(-c3csc(N4CCC(C(N)=O)CC4)n3)cc2)CC1 the results were GC-B act -6 and NPR1 activator -4.
COC(=O)C1=C(C)OC(N)=C(C#N)C1c1ccco1 (stereo not given) was read as GC-B act -2, MsrA act -3, m5-HT2A agonist 0, MsrA inh 2 and NPR1 activator 1.
`CC(C)CNC(=O)C1CSCCS(=O)(=O)N1Cc1ccccc1` (stereo not given) gave GC-B act -3 and NPR1 activator 2.
COc1ccc(S[C@]2(C(=O)N3CCCC3)CC(=O)N(c3ccc4c(ccn4C)c3)[C@@H]2c2ccc(OC)cc2)cc1 was read as GC-B act 0 and NPR1 activator -2.
Screening CC1(c2ccccc2)CC(C)(C)N2C(=O)C3(C(C#N)=C(N)Oc4cc(O)ccc43)c3cccc1c32 (stereo not given) returned GC-B act -2, MsrA act -3, m5-HT2A agonist 34*, MsrA inh 1 and NPR1 activator 2.
COc1ccc(NC(=O)/C(C#N)=C/c2ccc(Br)o2)cc1 was read as GC-B act -6, MsrA act -7, m5-HT2A agonist 2, MsrA inh 2 and NPR1 activator -1.
`CC(C)Oc1ccc(-c2cc(C(=O)NCCN3CCOCC3)c3ccccc3n2)cc1` gave GC-B act -1, MsrA act 1, m5-HT2A agonist 2, MsrA inh 4.6* and NPR1 activator 6.
`O=C(CSc1nnnn1-c1ccc2c(c1)OCCO2)N1CCN(C(=O)c2ccco2)CC1` gave GC-B act 6, MsrA act -4, m5-HT2A agonist -1, MsrA inh 0 and NPR1 activator -5.
For C=CCN(CC#Cc1ccc(C)cc1)Cc1ccc(OC)cc1OC the results were GC-B act 0 and NPR1 activator -2.
Screening Cc1ccc(/C=C(\NC(=O)c2ccccc2)C(=O)NCC2CCCO2)o1 (stereo not given) returned GC-B act 2, MsrA act -14, m5-HT2A agonist 5, MsrA inh 3 and NPR1 activator -2.
Screening Cc1ccccc1S(=O)(=O)N1[C@@H](c2ccc(Br)cc2)C(C(=O)O)=CC[C@H]1c1ccc(Cl)cc1 returned GC-B act 1, MsrA act -1, m5-HT2A agonist 22*, MsrA inh 0 and NPR1 activator -4.
Screening O=C(c1ccco1)N1CCN(CC(O)COc2ccc3oc4ccccc4c3c2)CC1 (stereo not given) returned GC-B act -7, MsrA act 0, m5-HT2A agonist 14*, MsrA inh 0 and NPR1 activator 2.
CCNC(=O)N(C)[C@H]1C[C@H]2c3[nH]c4cccc(-c5cccc(F)c5)c4c3CCN2C(=O)[C@H]1[C@H](C)O was read as GC-B act 12 and NPR1 activator -1.
For Fc1ccccc1N1CCN(CCCNc2ccc3nncn3n2)CC1 the results were GC-B act -1, MsrA act -2, m5-HT2A agonist 26*, MsrA inh 1 and NPR1 activator 1.
Screening COc1cc(/C=C/C(=O)OCC(=O)Nc2ccc(S(=O)(=O)N3CCCC3)cc2)ccc1O returned GC-B act -3, MsrA act -10, m5-HT2A agonist 2, MsrA inh 1 and NPR1 activator -6.
Screening O=C1c2cccc3c([N+](=O)[O-])ccc(c23)C(=O)N1Cc1cccnc1 returned GC-B act 16, MsrA act -6, m5-HT2A agonist -3, MsrA inh 7.9* and NPR1 activator 28.
`CCc1c(-c2ccc(F)cc2)ncn1CCc1ccccc1OC` gave GC-B act -1, MsrA inh 0 and NPR1 activator -4.
Screening CSC1=NC(=O)/C(=C/c2ccc(SC)cc2)S1 returned GC-B act -5, MsrA act -5, m5-HT2A agonist -1, MsrA inh 0 and NPR1 activator -5.
O=C(NCCCc1ccccc1)[C@H](Cc1c[nH]c2ccccc12)NC1(C(=O)NCCc2c[nH]c3ccccc23)CCOCC1 was read as GC-B act -8 and NPR1 activator -9.
`CC(C)[C@@H]1C(=O)N[C@H](Cc2cn(S(=O)(=O)c3ccccc3)c3ccccc23)C(=O)N1C` gave GC-B act -3 and NPR1 activator -2.
`Cc1ccc2nc(SCC(=O)Nc3cccc(Cl)c3)nc(=O)n2c1` gave GC-B act 8, MsrA act -3, m5-HT2A agonist 2, MsrA inh 1 and NPR1 activator 8.
`CC(C)C(=O)Nc1ccc(-c2nc3ncccc3o2)cc1` gave GC-B act 2, MsrA act 1, m5-HT2A agonist 2, MsrA inh 4.6* and NPR1 activator 0.
For Fc1ccccc1CNc1nc(-c2cccnc2)nc2ccccc12 the results were GC-B act 36*, MsrA act -2, m5-HT2A agonist -14, MsrA inh 0 and NPR1 activator 32.
Screening CCOc1cc(/C=C2/C(=O)ON=C2C)ccc1OCc1ccccc1F returned GC-B act 40*, MsrA act -8, m5-HT2A agonist -6, MsrA inh 0 and NPR1 activator 43*.
COC(=O)C[C@@H]1CC[C@@H]2[C@@H](COc3ccc(NC(=O)c4ccc(F)cc4)cc3C(=O)N2C)O1 was read as GC-B act 2 and NPR1 activator 0.
`NC1=C(c2ccc([N+](=O)[O-])cc2)C(=O)CO1` gave GC-B act 0, MsrA act -7, m5-HT2A agonist -3, MsrA inh 4 and NPR1 activator -3.
Screening O=C(c1cccs1)N1CCN(Cc2ccncc2)CC1 returned GC-B act -11, MsrA act 0, m5-HT2A agonist 8, MsrA inh 0 and NPR1 activator 2.
